About 7,900 targets were measured; listed, in parts, are those with a hit and a random draw of the rest. About 0.6% of all pairs of compound and target were hits.
Key:
Experiment in all cases: log2 fold change, soluble protein after heating vs DMSO (PISA); higher = thermal stabilisation; K562 cells, 10 uM, 30 min; active = over 0.2 and 3.5 SD of the protein, either way, in both replicates (recomputed)
saracatinib = compound: CN1CCN(CCOc2cc(OC3CCOCC3)c3c(Nc4c(Cl)ccc5c4OCO5)ncnc3c2)CC1 [saracatinib]
How it was run: (§1)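 Values are thermal stability changes relative to control samples and are taken from duplicates. They are stated as log2 fold changes. Before quantification by TMTpro 16plex LC-MS/MS with equalised channel sums, K562 cells at 2×10^6 cells/mL were treated with 10 μM compound for 30 min, heated in aliquots for 3 min across 48°C-58°C, pooled, extracted in PBS with 0.5% NP-40 at 4°C, and centrifuged at 21,000xg for 90 min to give the soluble supernatant.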

sotrastaurin = compound: CN1CCN(c2nc(C3=C(c4c[nH]c5ccccc45)C(=O)NC3=O)c3ccccc3n2)CC1 [sotrastaurin]
How it was run: as §1

alvocidib = compound: CN1CC[C@H](c2c(O)cc(O)c3c(=O)cc(-c4ccccc4Cl)oc23)[C@H](O)C1 [alvocidib]
How it was run: as §1

Tubastatin A = compound: CN1CCc2c(c3ccccc3n2Cc2ccc(C(=O)NO)cc2)C1 [Tubastatin A]
How it was run: as §1

[1] = compound: CNC(=O)C1=CC=CC=C1NC2=NC(=NC=C2Cl)NC3=C(C=C(C=C3)N4CCOCC4)OC
How it was run: as §1

defactinib = compound: CNC(=O)c1ccc(Nc2ncc(C(F)(F)F)c(NCc3nccnc3N(C)S(C)(=O)=O)n2)cc1 [defactinib]
How it was run: as §1

rucaparib = compound: CNCc1ccc(-c2[nH]c3cc(F)cc4c3c2CCNC4=O)cc1 [rucaparib]
How it was run: as §1

[2] = compound: CNc1nc(-c2ccc3c(N)n[nH]c3c2)cc(N2C[C@@H](C(=O)NC3CCCCC3)CC[C@H]2C)n1
How it was run: as §1

encorafenib = compound: COC(=O)N[C@@H](C)CNc1nccc(-c2cn(C(C)C)nc2-c2cc(Cl)cc(NS(C)(=O)=O)c2F)n1 [encorafenib]
How it was run: as §1

[3] = compound: COC(=O)[C@H](CCSC)NC(=O)C1=C(C=C(C=C1)NC[C@H](CS)N)C2=CC=CC=C2
How it was run: as §1

[4] = compound: COC1=CC=C(C=C1)CN2C=CC3=C2C=C(C=C3)C(=O)NO
How it was run: as §1

filanesib = compound: CON(C)C(=O)N1N=C(c2cc(F)ccc2F)S[C@@]1(CCCN)c1ccccc1 [filanesib]
How it was run: as §1

zotarolimus = compound: CO[C@H]1C[C@@H]2CC[C@@H](C)[C@@](O)(O2)C(=O)C(=O)N2CCCC[C@H]2C(=O)O[C@H]([C@H](C)C[C@@H]2CC[C@H](n3cnnn3)[C@H](OC)C2)CC(=O)[C@H](C)/C=C(\C)[C@@H](O)[C@@H](OC)C(=O)[C@H](C)C[C@H](C)/C=C/C=C/C=C/1C [zotarolimus]
How it was run: as §1

idasanutlin = compound: COc1cc(C(=O)O)ccc1NC(=O)[C@@H]1N[C@@H](CC(C)(C)C)[C@](C#N)(c2ccc(Cl)cc2F)[C@H]1c1cccc(Cl)c1F [idasanutlin]
How it was run: as §1

alisertib = compound: COc1cc(Nc2ncc3c(n2)-c2ccc(Cl)cc2C(c2c(F)cccc2OC)=NC3)ccc1C(=O)O [alisertib]
How it was run: as §1

[5] = compound: COc1cc2nc(-c3cc(F)ccc3O)nc(N[C@@H]3CNC[C@H]3C(C)(C)O)c2cc1OC
How it was run: as §1

gefitinib = compound: COc1cc2ncnc(Nc3ccc(F)c(Cl)c3)c2cc1OCCCN1CCOCC1 [gefitinib]
How it was run: as §1

[6] = compound: COc1cccc2cc(-c3nc([C@H]4CC[C@H](C(=O)O)CC4)n4ncnc(N)c34)[nH]c12
How it was run: as §1

lapatinib = compound: CS(=O)(=O)CCNCc1ccc(-c2ccc3ncnc(Nc4ccc(OCc5cccc(F)c5)c(Cl)c4)c3c2)o1 [lapatinib]
How it was run: as §1

pictilisib = compound: CS(=O)(=O)N1CCN(Cc2cc3nc(-c4cccc5[nH]ncc45)nc(N4CCOCC4)c3s2)CC1 [pictilisib]
How it was run: as §1

Measured: log2 fold change

AAR2 (UniProt Q9Y312)
Sequence of UniProt Q9Y312 (Q9Y312 whole entry, looked up): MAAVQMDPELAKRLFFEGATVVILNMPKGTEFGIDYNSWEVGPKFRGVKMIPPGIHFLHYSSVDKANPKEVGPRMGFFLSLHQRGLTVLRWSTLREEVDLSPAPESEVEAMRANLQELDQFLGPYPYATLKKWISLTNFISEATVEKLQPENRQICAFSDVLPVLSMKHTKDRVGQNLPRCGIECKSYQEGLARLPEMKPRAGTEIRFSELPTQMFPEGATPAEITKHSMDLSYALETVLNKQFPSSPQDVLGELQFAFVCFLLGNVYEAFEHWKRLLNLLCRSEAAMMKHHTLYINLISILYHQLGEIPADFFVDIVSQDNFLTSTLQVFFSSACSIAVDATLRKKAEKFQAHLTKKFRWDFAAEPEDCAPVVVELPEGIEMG
inactive: saracatinib 0.06 | sotrastaurin -0.017 | alvocidib -0.026 | Tubastatin A -0.027 | [1] -0.049 | defactinib 0.063 | rucaparib 0.17 | [2] -0.069 | encorafenib -0.029 | [3] -0.015 | [4] 0.022 | filanesib 0.111 | zotarolimus 0.042 | idasanutlin 0.002 | alisertib -0.129 | [5] 0.104 | gefitinib 0.075 | [6] 0.058 | lapatinib -0.005 | pictilisib -0.082

ACSF3 (UniProt Q4G176)
Sequence of UniProt Q4G176 (Q4G176 whole entry, looked up): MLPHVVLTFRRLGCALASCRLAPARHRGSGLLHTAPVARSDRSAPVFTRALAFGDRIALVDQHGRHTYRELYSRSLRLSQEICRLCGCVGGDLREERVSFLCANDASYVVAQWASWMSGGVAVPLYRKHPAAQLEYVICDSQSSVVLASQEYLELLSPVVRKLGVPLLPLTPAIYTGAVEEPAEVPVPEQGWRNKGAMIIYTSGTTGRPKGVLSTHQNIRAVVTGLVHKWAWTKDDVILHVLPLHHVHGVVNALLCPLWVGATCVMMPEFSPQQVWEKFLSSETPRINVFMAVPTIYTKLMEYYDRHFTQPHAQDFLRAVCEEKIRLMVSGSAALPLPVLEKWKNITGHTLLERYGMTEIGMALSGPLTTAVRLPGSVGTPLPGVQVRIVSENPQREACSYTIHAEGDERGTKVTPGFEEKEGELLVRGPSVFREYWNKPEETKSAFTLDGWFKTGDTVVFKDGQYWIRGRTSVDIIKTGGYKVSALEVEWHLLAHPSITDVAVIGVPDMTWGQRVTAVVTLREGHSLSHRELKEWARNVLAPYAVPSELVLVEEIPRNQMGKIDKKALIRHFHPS
inactive: saracatinib 0.079 | sotrastaurin 0.002 | alvocidib 0.026 | Tubastatin A -0.067 | [1] 0.099 | defactinib -0.058 | rucaparib -0.051 | [2] -0.016 | encorafenib 0.146 | [3] -0.019 | [4] -0.099 | filanesib -0.045 | zotarolimus -0.01 | idasanutlin 0.051 | alisertib 0.001 | [5] -0.053 | gefitinib -0.096 | [6] 0.054 | lapatinib -0.004 | pictilisib 0.064

ARGLU1 (UniProt Q9NWB6)
Sequence of UniProt Q9NWB6 (Q9NWB6 whole entry, looked up): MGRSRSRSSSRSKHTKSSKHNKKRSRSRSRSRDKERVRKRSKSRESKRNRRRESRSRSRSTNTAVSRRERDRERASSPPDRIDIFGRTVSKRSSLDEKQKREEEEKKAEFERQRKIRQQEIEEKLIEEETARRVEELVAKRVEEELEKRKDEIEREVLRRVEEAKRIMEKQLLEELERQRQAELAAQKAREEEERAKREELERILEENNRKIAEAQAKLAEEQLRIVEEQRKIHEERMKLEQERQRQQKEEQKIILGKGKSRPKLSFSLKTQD
inactive: saracatinib 0.016 | sotrastaurin 0.091 | alvocidib 0.014 | Tubastatin A 0.003 | [1] -0.365 | defactinib -0.04 | rucaparib -0.026 | [2] -0.028 | encorafenib -0.006 | [3] 0.077 | [4] 0.066 | filanesib 0.207 | zotarolimus 0.025 | idasanutlin 0.171 | alisertib -0.13 | [5] 0.05 | gefitinib 0.212 | [6] 0.031 | lapatinib 0.062 | pictilisib -0.027

ACSL5 isoform 3 (UniProt Q9ULC5)
inactive: saracatinib 0.058 | sotrastaurin 0.078 | alvocidib -0.082 | Tubastatin A -0.057 | [1] 0.071 | defactinib -0.063 | rucaparib 0.005 | [2] -0.132 | encorafenib -0.072 | [3] 0 | [4] -0.023 | filanesib -0.118 | zotarolimus 0.073 | idasanutlin -0.148 | alisertib -0.009 | [5] -0.259 | gefitinib 0.068 | [6] 0.074 | lapatinib 0.074 | pictilisib 0.065

BID isoform 2 (UniProt P55957)
Sequence of UniProt P55957 (P55957 whole entry, looked up): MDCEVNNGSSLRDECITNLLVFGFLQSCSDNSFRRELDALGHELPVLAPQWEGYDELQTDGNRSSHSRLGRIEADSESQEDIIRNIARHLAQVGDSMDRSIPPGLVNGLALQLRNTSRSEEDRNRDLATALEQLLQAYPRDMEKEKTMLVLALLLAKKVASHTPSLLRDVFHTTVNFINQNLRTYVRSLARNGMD
inactive: saracatinib 0.008 | sotrastaurin 0.04 | alvocidib -0.018 | Tubastatin A 0.076 | [1] -0.053 | defactinib -0.031 | rucaparib 0.033 | [2] -0.017 | encorafenib -0.011 | [3] -0.032 | [4] 0.045 | filanesib 0.016 | zotarolimus 0.08 | idasanutlin 0.016 | alisertib -0.045 | [5] -0.006 | gefitinib 0 | [6] 0.089 | lapatinib 0.005 | pictilisib 0.038

ALDH2 (UniProt P05091)
Sequence of UniProt P05091 (P05091 whole entry, looked up): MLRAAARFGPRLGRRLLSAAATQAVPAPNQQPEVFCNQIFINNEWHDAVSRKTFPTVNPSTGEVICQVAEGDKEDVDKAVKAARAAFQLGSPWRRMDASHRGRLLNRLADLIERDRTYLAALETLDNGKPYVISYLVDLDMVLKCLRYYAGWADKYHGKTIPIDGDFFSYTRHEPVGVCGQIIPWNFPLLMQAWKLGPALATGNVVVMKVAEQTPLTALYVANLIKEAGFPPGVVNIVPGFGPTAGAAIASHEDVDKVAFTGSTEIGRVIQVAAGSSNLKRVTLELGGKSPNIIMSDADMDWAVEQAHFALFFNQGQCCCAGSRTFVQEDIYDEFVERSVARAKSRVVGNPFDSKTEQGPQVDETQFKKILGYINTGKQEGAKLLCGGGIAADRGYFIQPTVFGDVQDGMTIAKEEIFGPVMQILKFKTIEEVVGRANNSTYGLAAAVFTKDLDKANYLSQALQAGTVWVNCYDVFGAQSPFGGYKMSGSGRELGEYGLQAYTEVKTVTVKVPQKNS
inactive: saracatinib 0.007 | sotrastaurin -0.099 | alvocidib -0.04 | Tubastatin A -0.032 | [1] 0.078 | defactinib -0.055 | rucaparib -0.099 | [2] 0.026 | encorafenib 0.013 | [3] -0.03 | [4] -0.011 | filanesib -0.142 | zotarolimus 0.055 | idasanutlin -0.104 | alisertib 0.015 | [5] -0.006 | gefitinib 0.028 | [6] 0.069 | lapatinib -0.02 | pictilisib 0.043

ATP13A3 (UniProt Q9H7F0)
inactive: saracatinib -0.029 | sotrastaurin 0.048 | alvocidib -0.159 | Tubastatin A 0.002 | [1] -0.005 | defactinib -0.014 | rucaparib 0.091 | [2] 0.013 | encorafenib 0.037 | [3] 0.037 | [4] -0.034 | filanesib 0.054 | zotarolimus -0.158 | idasanutlin -0.027 | alisertib -0.098 | [5] -0.078 | gefitinib -0.02 | [6] -0.038 | lapatinib 0.005 | pictilisib 0.104

ATAD1 (UniProt Q8NBU5)
Sequence of UniProt Q8NBU5 (Q8NBU5 whole entry, looked up): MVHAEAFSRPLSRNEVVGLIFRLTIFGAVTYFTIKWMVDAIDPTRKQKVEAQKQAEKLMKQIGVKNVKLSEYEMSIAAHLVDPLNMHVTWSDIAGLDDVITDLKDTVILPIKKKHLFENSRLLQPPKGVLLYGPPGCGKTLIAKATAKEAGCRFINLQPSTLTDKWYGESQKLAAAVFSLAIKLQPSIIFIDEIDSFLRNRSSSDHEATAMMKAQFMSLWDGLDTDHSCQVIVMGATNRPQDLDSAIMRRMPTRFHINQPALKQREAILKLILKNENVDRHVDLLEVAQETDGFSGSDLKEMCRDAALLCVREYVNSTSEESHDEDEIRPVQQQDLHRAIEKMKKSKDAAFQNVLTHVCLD
inactive: saracatinib -0.044 | sotrastaurin 0.029 | alvocidib -0.007 | Tubastatin A 0.008 | [1] -0.032 | defactinib -0.029 | rucaparib 0.018 | [2] 0.136 | encorafenib 0.017 | [3] -0.042 | [4] 0.009 | filanesib -0.045 | zotarolimus 0.087 | idasanutlin -0.046 | alisertib -0.037 | [5] -0.014 | gefitinib 0.003 | [6] -0.029 | lapatinib 0.007 | pictilisib 0.012

ATP6V1F isoform 2 (UniProt Q16864)
Sequence of UniProt Q16864 (Q16864 whole entry, looked up): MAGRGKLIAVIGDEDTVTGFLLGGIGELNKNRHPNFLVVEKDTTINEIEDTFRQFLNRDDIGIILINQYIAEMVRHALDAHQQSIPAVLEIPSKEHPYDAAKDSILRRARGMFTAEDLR
inactive: saracatinib -0.198 | sotrastaurin 0.092 | alvocidib -0.174 | Tubastatin A 0.11 | [1] 0.031 | defactinib 0.007 | rucaparib -0.037 | [2] -0.129 | encorafenib -0.039 | [3] 0.238 | [4] 0.126 | filanesib 0.162 | zotarolimus 0.036 | idasanutlin 0.095 | alisertib -0.158 | [5] -0.151 | gefitinib 0.019 | [6] 0.021 | lapatinib -0.112 | pictilisib -0.054

ACSM3 (UniProt Q53FZ2)
inactive: saracatinib 0.031 | sotrastaurin 0.018 | alvocidib -0.021 | Tubastatin A 0.009 | [1] 0.053 | defactinib -0.148 | rucaparib 0.142 | [2] -0.09 | encorafenib 0.021 | [3] -0.064 | [4] 0.134 | filanesib -0.056 | zotarolimus 0.009 | idasanutlin -0.017 | alisertib -0.033 | [5] 0.101 | gefitinib -0.034 | [6] 0.028 | lapatinib -0.025 | pictilisib 0.198

ASNS (UniProt P08243)
Sequence of UniProt P08243 (P08243 whole entry, looked up): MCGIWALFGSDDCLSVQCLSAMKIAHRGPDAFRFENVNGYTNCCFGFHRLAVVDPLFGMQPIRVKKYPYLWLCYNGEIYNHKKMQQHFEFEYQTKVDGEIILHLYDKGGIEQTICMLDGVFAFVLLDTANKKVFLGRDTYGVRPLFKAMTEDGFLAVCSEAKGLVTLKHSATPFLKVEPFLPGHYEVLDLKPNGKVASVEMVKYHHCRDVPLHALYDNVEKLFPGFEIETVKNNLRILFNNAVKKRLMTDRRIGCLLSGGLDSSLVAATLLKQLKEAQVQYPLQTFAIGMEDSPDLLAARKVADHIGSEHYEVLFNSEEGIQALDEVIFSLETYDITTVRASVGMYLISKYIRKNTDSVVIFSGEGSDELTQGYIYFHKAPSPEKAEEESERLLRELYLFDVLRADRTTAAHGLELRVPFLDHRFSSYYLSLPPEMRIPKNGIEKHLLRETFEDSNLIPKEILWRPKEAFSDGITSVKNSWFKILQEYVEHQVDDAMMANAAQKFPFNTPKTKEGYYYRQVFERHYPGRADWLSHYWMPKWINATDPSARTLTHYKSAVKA
inactive: saracatinib 0.041 | sotrastaurin 0.016 | alvocidib -0.013 | Tubastatin A -0.002 | [1] -0.036 | defactinib -0.018 | rucaparib -0.017 | [2] -0.015 | encorafenib -0.009 | [3] -0.001 | [4] 0.027 | filanesib -0.073 | zotarolimus -0.002 | idasanutlin -0.021 | alisertib -0.027 | [5] 0.02 | gefitinib -0.032 | [6] 0.034 | lapatinib -0.017 | pictilisib 0.019

BCL9L (UniProt Q86UU0)
Sequence of UniProt Q86UU0 (Q86UU0 whole entry, looked up): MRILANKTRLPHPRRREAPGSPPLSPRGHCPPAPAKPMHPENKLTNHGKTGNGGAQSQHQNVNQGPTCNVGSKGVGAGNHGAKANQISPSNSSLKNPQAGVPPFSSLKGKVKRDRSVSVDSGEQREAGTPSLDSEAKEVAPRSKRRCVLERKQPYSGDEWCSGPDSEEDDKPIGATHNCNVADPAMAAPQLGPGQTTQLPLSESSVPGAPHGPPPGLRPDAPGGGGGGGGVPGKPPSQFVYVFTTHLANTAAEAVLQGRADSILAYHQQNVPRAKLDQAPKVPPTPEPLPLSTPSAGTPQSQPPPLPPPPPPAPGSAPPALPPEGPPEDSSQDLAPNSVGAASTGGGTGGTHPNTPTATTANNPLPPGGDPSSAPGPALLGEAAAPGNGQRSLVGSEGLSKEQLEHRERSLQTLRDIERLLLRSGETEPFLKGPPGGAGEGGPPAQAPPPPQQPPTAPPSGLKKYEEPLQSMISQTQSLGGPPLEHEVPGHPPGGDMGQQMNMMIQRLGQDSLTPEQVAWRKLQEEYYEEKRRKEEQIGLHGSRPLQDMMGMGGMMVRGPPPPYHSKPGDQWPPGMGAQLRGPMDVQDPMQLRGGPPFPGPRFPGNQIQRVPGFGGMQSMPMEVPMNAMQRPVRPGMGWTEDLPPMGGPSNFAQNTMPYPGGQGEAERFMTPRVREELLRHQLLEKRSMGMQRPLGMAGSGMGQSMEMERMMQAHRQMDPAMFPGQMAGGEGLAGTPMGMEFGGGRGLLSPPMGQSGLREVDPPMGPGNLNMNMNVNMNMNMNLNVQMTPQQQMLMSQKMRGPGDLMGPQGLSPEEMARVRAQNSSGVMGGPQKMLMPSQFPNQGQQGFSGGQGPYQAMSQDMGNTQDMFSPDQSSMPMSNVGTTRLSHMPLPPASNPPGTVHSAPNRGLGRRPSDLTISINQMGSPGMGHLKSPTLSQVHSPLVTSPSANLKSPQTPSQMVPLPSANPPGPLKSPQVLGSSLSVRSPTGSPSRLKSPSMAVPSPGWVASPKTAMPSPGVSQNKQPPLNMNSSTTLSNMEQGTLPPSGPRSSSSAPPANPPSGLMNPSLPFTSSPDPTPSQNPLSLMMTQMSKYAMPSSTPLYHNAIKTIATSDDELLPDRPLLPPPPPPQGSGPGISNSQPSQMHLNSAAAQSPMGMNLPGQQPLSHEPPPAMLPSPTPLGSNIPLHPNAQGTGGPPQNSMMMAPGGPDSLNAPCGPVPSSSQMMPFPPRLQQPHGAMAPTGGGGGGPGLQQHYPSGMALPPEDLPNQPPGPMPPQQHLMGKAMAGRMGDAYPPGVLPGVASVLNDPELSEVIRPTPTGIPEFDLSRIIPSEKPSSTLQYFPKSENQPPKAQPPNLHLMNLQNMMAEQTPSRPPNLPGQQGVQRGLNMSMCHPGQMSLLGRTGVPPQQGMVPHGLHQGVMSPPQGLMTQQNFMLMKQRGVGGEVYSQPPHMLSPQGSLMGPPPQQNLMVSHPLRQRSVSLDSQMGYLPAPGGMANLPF
inactive: saracatinib -0.042 | sotrastaurin 0.042 | alvocidib -0.012 | Tubastatin A 0.053 | [1] -0.017 | defactinib -0.014 | rucaparib 0.026 | [2] -0.092 | encorafenib -0.033 | [3] 0.069 | [4] -0.048 | filanesib 0.017 | zotarolimus -0.043 | idasanutlin 0.028 | alisertib 0.014 | [5] 0.02 | gefitinib 0.034 | [6] -0.067 | lapatinib 0.011 | pictilisib -0.007
